The full list was thinned out, with hits kept by preference.
Dicer inh: blocks human Dicer maturation of pre-miR-21. Q9UPY3. cat-ELCCA pre-miR-21 Dicer processing, chemiluminescence; stronger effect = higher value. z-score at 25 µM. 47,000 compounds, 6% hits. AID 1347074; in the data active means z-score above about 3, passing the limit was not always enough;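 further: plate controls were vehicle for no effect and no enzyme for full effect; higher signal means more uncleaved substrate so more Dicer inhibition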
* = called active by the depositor.

SMILES | Dicer inh
COc1ccc(OC)c(S(=O)(=O)Nc2cc(C(F)(F)F)cc(C(F)(F)F)c2)c1 | 0.35
CCOC(=O)c1cc(-c2ccc(Cl)s2)nn1C(C)=O | -0.22
CN(C)/C=C/C(=O)c1ccc(Br)s1 | -0.94
O=C1NC(=S)S/C1=C/c1ccc(Sc2ccc(Cl)cc2)c([N+](=O)[O-])c1 | 5.2*
COc1ccc(OCC(O)Cn2c(NC3CCCCC3)nc3c2c(=O)n(C)c(=O)n3C)cc1 (stereo not drawn) | 3.3*
CC(C)NC(=O)Oc1cccc(Cl)c1 | 0.41
Nc1c2c(=O)[nH]c(-c3ccccc3)nc2nn1-c1ccccc1 | -1.1
COC(=O)C1CCc2ccccc2N1 (stereo not drawn) | 1.4
CCOC(=O)CSc1nccc(-c2sc3scc(C)c3c2C)n1 | 0.17
O=C(Nc1ccc(OCc2ccccc2)cc1)N1CCCc2ccccc21 | 2.1
CCCCNC(=O)O/N=C(\N)Cc1cccs1 | 0.45
Cc1c(CNC(=O)c2nn3c(c2Cl)NC(c2cccs2)CC3C(F)(F)F)cnn1C (stereo not drawn) | 1.2
Cc1ccc(S(=O)(=O)C(CC(=O)c2ccco2)c2ccc(Cl)cc2)cc1 (stereo not drawn) | 2.3
COC(=O)C/C(=N\Nc1c(Cl)cc(Cl)cc1Cl)C(=O)OC | -0.59
N#CCC(=O)NNC(=S)Nc1ccccc1 | -1.2
COC(=O)C1=C(C)NC2=C(C(=O)CC(c3ccccc3)C2)C1c1cccnc1 (stereo not drawn) | 0.96
COc1ccc(C2C3C(=O)N(Cc4ccccc4)C(=O)C3ON2c2ccccc2)cc1 (stereo not drawn) | 0.46
COC(=O)c1sccc1N/C=C(\C#N)S(=O)(=O)c1cccs1 | 19*
CCC(=O)N1c2ccccc2NC2=C(C(=O)CCC2)C1c1cccs1 (stereo not drawn) | -0.37
Cc1cc(C(=O)C(F)(F)F)c(C)n1-c1cc(Cl)cc(Cl)c1 | -1.2
CC(=O)c1ccc(NCN2C(=O)c3ccccc3C2=O)cc1 | 1.6
Cc1cc(N/C=C(/C#N)C(=O)C2CC2)no1 | -2.1
COc1ccc(-c2c(C(F)(F)F)nn(C)c2NC(=O)Nc2ccc(F)cc2F)cc1 | 2.3
Nc1ccc2oc(-c3cccc(-c4nc5cc(N)ccc5o4)n3)nc2c1 | -4.8
Cc1cc(NC(=O)Nc2scc(S(=O)(=O)c3ccc(Cl)cc3)c2C)on1 | 0.08
SMILES | Dicer inh
O=C(Nc1ccc(OC(=O)N(c2ccccc2)c2ccccc2)cc1)N1CCOCC1 | 3.9*
O=C(O)COCC(=O)Nc1ccccn1 | 0.85
Cc1c(/C=N/NC(=O)NCc2ccccc2)sc2ccccc12 | 5.4*
Cn1c(=O)c2c(nc(Cl)n2Cc2ccc(C(C)(C)C)cc2)n(C)c1=O | 16
COc1nccnc1NS(=O)(=O)c1ccc(NCc2cc(Cl)ccc2O)cc1 | 3.7*
CC(C)(CO)NCc1ccc(F)cc1 | -0.96
CCN(CC)CC#CC(O)(c1ccccc1)c1ccccc1 | 0.86
O=C(O)c1ccc2c(c1)[C@@H]1C=CC[C@@H]1[C@H](c1ccccc1Br)N2 | 3.1*
O=C1C([N+](=O)[O-])=C(O)c2cccc3cccc1c23 | -0.36
Nc1c(C(=O)Nc2cccc(Cl)c2)sc2nc(-c3ccncc3)ccc12 | 1.7
CC1=CC(C)(C)Nc2ccc(OC(=O)c3ccc(Cl)cc3)cc21 | 4.6
Nc1nc2c(-c3ccccc3)c(C(F)(F)F)sc2s1 | 4.2*
CN1CCN(C(c2ccccc2)c2ccc(Cl)cc2)CC1 (stereo not drawn) | -0.11
C=CCn1c(N)c(C(=O)NCc2ccccc2)sc1=S | -0.55
Fc1ccc(NC(=S)Nc2ccccc2)cc1 | -0.31
O=c1[nH]c2c(F)cccc2c(O)c1-c1ccccc1 | -0.48
CCOC(=O)c1sc2nc(C)cc(C)c2c1N | -1.2
C=CCOc1ccc(C2CC(=O)Nc3n[nH]c(-c4ccc(Cl)cc4)c32)cc1 (stereo not drawn) | -0.02
COc1ccc(OC)c(C2C(C(=O)OCC(C)C)=C(C)NC3=C2C(=O)CC(c2cccs2)C3)c1 (stereo not drawn) | 3.1*
CCOC(=O)c1sc(/N=C(/C)O)c(C#N)c1C | -0.33
CCn1c(NCc2cc(Cl)ccc2O)nc2ccccc21 | 3*
O=C1C(=O)N(CCCn2ccnc2)C(c2cccnc2)/C1=C(\O)c1ccc(F)cc1 (stereo not drawn) | 0.04
